Results reported in PubChem BioAssay AID1671202 (University of Kansas High Throughput Screening Laboratory, 2021).
Where “and” joins values, the source holds several entries; their conditions need not be identical. Equal entries are not always repeated. Among all 190,000 compounds or so, about 6,900 (3.6%) were called active. For the sample, actives were picked, then their nearest neighbours and some compounds at random. Unmarked numbers belong to inactive results. Rule as the data show it: active = inhibition above about 50%; inactive = the rest.

Each compound was assayed against Huntingtin (Homo sapiens) (UniProt P42858) (assay: mutant huntingtin-calmodulin interaction inhibitors – biochemical, AlphaScreen, primary screen (AID 1671202;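 also: 0% = both proteins with DMSO and 100% = one protein alone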)). Settings: AlphaScreen His-mHTT/GST-CaM binding, luminescence; at 15 µM, active compounds read high.
Chain of Huntingtin (Homo sapiens) (P42858 whole entry, looked up, stated change not applied): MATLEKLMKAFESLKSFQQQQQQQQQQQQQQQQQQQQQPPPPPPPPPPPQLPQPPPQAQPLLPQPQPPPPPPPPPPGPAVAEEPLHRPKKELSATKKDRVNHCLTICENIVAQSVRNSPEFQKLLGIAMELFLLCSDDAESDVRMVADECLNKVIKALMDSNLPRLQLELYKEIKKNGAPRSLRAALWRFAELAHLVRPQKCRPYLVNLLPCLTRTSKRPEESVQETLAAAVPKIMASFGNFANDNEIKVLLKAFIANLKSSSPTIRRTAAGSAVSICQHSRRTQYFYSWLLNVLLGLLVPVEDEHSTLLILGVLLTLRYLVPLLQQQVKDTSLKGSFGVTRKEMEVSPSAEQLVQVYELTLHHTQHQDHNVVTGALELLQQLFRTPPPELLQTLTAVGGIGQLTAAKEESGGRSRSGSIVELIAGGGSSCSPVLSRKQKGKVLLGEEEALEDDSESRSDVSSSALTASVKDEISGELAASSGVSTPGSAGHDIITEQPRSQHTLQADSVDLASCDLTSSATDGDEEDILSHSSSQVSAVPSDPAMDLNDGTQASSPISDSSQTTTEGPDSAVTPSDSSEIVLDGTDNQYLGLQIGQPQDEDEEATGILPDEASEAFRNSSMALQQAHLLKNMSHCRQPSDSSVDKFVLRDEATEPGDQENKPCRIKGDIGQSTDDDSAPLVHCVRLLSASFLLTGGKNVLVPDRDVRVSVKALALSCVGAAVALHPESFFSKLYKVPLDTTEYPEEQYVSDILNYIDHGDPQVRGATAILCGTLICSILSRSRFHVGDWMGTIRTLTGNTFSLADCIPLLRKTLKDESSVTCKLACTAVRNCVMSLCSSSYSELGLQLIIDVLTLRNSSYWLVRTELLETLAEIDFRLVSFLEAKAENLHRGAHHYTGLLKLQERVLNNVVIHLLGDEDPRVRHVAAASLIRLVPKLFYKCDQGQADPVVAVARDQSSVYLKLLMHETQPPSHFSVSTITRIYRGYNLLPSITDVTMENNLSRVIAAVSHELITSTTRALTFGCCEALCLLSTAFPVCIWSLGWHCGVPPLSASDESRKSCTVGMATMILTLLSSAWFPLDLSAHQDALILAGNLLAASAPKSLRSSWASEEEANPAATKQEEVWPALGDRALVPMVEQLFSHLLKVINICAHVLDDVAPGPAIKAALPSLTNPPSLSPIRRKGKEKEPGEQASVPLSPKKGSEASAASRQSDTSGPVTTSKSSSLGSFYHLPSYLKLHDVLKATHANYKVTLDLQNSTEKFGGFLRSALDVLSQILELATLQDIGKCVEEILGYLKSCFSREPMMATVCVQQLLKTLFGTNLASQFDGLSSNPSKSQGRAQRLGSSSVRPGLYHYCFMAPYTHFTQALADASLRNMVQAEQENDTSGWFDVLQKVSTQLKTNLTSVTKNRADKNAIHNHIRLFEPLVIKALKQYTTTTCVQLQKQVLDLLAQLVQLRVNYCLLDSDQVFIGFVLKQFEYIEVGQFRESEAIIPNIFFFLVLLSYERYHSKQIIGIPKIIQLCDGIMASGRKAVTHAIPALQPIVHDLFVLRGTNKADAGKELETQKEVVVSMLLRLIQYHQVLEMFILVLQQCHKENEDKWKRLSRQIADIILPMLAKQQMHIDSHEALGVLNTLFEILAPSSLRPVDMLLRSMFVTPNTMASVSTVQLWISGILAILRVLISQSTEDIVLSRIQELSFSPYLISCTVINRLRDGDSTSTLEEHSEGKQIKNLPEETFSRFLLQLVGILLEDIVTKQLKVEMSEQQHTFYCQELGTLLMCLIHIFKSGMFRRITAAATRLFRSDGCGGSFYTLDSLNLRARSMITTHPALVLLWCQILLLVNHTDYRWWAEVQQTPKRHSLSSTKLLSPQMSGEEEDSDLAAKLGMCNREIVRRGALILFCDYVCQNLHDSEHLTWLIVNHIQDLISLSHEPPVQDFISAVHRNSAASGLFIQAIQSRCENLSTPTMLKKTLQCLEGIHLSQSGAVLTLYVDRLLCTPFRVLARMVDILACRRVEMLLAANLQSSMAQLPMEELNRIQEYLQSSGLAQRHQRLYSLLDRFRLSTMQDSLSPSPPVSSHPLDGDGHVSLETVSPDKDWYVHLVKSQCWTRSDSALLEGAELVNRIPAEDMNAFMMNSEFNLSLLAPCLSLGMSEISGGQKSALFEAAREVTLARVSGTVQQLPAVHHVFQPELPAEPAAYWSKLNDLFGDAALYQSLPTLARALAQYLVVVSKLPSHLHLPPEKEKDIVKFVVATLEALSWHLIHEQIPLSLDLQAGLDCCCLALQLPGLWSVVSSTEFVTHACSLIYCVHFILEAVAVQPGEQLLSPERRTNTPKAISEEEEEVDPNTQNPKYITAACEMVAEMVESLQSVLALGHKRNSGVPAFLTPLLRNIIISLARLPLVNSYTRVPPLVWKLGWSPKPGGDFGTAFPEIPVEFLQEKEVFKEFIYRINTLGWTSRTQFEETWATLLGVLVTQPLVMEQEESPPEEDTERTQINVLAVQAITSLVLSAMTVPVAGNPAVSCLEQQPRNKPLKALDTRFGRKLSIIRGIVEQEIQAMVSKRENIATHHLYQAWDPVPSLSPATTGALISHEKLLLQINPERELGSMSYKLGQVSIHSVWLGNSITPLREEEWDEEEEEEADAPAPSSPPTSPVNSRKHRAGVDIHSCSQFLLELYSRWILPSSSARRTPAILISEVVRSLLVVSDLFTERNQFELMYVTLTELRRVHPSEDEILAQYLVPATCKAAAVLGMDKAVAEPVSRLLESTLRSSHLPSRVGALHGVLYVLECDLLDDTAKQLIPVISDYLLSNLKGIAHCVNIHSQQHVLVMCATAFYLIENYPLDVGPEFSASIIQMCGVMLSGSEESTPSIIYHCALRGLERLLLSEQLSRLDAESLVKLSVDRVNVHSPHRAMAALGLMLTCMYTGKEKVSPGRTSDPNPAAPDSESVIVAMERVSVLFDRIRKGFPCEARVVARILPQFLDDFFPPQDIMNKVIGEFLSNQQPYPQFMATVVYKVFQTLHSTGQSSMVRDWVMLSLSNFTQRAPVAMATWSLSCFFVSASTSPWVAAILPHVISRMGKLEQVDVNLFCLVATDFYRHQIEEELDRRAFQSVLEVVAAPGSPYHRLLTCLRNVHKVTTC

| SMILES | inhibition |
| --- | --- |
| O=C(Nc1ccccc1-c1nc2ccccc2[nH]1)c1ccccc1Cl | 45.7% |
| Cc1cc(C)c(C(=O)Nc2nc3ccc(S(C)(=O)=O)cc3s2)c(C)c1 | -1.4% |
| COc1ccc(NC(=O)C2CCN(c3cnn(C)c(=O)c3)CC2)c(OC)c1 | 36.1% |
| O=C(Nc1ccc(Cl)cc1)c1ccc(N2CC3CC(C2)c2cccc(=O)n2C3)c([N+](=O)[O-])c1 (stereo not drawn) | 6% |
| COc1ccc(C2=NOC(C(=O)N3CCC4(CC3)OCCO4)C2)cc1OC (stereo not drawn) | -8.22% |
| NNc1ncnc2sc3c(c12)CCCC3 | 100% (active) |
| CCCNC(=O)C1CCN(Cc2cn(C)c3ccc(Cl)cc23)CC1 | -7.24% |
| Cc1ccc(SCC(=O)N2CCN(C)CC2)cc1 | 0.5% |
| COc1ccccc1C(=O)N1CCc2nc(-c3ccc(Cl)cc3)ncc2C1 | 9.54% |
| CC(C)(C)CC(=O)N1CCN(c2nc(CN3CCCCCC3)cs2)CC1 | -9.3% |
| Cc1ccc(C(=O)Nc2cc(-c3ccccn3)no2)cc1 | 1.2% |
| COc1ccccc1NC(=O)CC(C)c1ccccc1 (stereo not drawn) | -7.2% |
| Cc1cccc(NC(=O)N2CCc3c(c(-c4nc(C5CC5)no4)nn3C)C2)c1 | 34.8% |
| COc1ccc(C(=O)N2CCc3cc(OC)c(OC)cc3C2c2ccccc2)cc1OC (stereo not drawn) | 83.2% (active) |
| CC(NC(=O)CN1CCOCC1)C1CC1 (stereo not drawn) | -8.9% |
| COc1ccc(NC(=O)Nc2cccc3cccnc23)cc1 | 11.4% |
| COCCOCC1CCN(C(=O)c2cccc(N(C)C)c2)CC1 | -11.5% |
| COc1ccc(Cl)cc1C(=O)N1CCN(c2cccc(Cl)c2)CC1 | -0.4% |
| O=C(Cc1c(C(=O)O)[nH]c2ccc(Cl)cc12)Nc1cccc(Cl)c1 | 14% |
| COc1ccc(-c2ccc(CN3C(CC(C)C)C(=O)N(Cc4cn(CC5CCCCC5)nn4)CCS3(=O)=O)cc2)cc1 (stereo not drawn) | 3.9% |
| Cn1c(C(=O)NCc2ccco2)cc2c1CCN(Cc1ccc(F)cc1)C2 | 40.4% |
| O=C(Nc1c(F)cccc1F)N1CCc2[nH]cnc2C1c1ccncc1 (stereo not drawn) | -5.1% |
| CCOc1ccc(CN2C(=O)CCC2(C)C(=O)NC2CCCC(C)C2C)cc1 (stereo not drawn) | -9% |
| Cc1csc(-c2ccc(CNC(=O)c3ccnn3C)cc2)n1 | -3.6% |

| SMILES | inhibition |
| --- | --- |
| COc1cc(N2CN=c3s/c(=C\c4ccc([N+](=O)[O-])cc4)c(=O)n3C2)cc(OC)c1OC | 49% |
| CCCN1CCn2cc(C(=O)N3CCN(c4ccccc4)CC3)nc2C1 | 63% (active) |
| O=C1CSC(c2ccccc2[N+](=O)[O-])N1c1ccc(Oc2ccccc2)cc1 (stereo not drawn) | 59% (active) |
| COc1cccc(CNC(=O)CC2CCN(S(=O)(=O)c3ccc(Cl)s3)CC2)c1 | -9.77% |
| COc1ccc(NC(=O)N2CC3CC(NS(=O)(=O)c4cccs4)C2C3)c(OC)c1 (stereo not drawn) | 9.02% |
| COCCN=C1Nc2ccccc2NC12CCCN(C(=O)c1cccc(Cl)c1)C2 (stereo not drawn) | 65.7% (active) |
| COCOCCn1cc(CN2CCS(=O)(=O)N(Cc3ccc(-c4ccccc4)cc3)C(CC(C)C)C2=O)nn1 (stereo not drawn) | 60.8% (active) |
| CCC(Sc1nnnn1-c1ccccc1)C(=O)Nc1nnc(C(C)C)s1 (stereo not drawn) | 6.4% |
| CCN(CC)CCC(c1ccc2c(c1)OCO2)c1c(OC)cc(OC)c2c(-c3ccccc3)cc(=O)oc12 (stereo not drawn) | 101% (active) |
| COCCN1CCC(N2CCCN(C(=O)c3ccc(C)c(F)c3)CC2)C1=O (stereo not drawn) | 7.8% |
| O=C(CSc1ncn[nH]1)c1ccc(O)c(O)c1 | -5.2% and -1% |
| COc1ccc(C(CCN2CCOCC2)c2c(OC)cc(OC)c3c2OC(=O)CC3c2ccc(OC)cc2)cc1 (stereo not drawn) | 71.6% (active) |
| COc1ccc(S(=O)(=O)N2CCC(C(=O)N3CCOCC3)CC2)cc1OC | -0.7% |
| O=c1cc(-c2ccccc2)sc2ccc(Cl)cc12 | 7% |
| N#Cc1cccc(CN2CCC(=O)N([C@H](CO)c3ccccc3)CC2)c1 | 0.1% |
| Cc1cccc(NC(=O)C2CCN(C(=O)c3ccc(F)cc3)CC2)c1 | -0.6% |
| CC(NC(=O)C1CCN(c2nccn3nc(-c4cccs4)cc23)CC1)c1ccccc1 (stereo not drawn) | 59.4% (active) |
| CC(C)C[C@@H](CO)N1CCN(Cc2ccc(O)cc2)CCC1=O | -0.4% |
| COc1ccc(Nc2nc(Cl)nc(NCCN3CCOCC3)n2)c(OC)c1 | 4% |
| COc1ccc(OC)c(NC(=O)NS(=O)(=O)c2ccc(C)cc2)c1 | 14.2% |
| CC(C)N(c1snnc1N)C(C)C | -2.94% |
| COc1cc(/C=C2\C(=O)Nc3ccc(Br)cc32)ccc1O | 100% (active) |
| CCN(CC)CCCNC(=O)c1c(O)c2cc(F)cc3c2n(c1=O)C(C)CC3 (stereo not drawn) | 98% (active) |
| O=[N+]([O-])c1ccc2c(c1)C1C=CCC1C(c1cccc(Br)c1)N2 (stereo not drawn) | 72% (active) |

| SMILES | inhibition |
| --- | --- |
| O=C1CC(O)(C(F)(F)F)Oc2ccc(Cl)cc21 (stereo not drawn) | 0% |
| Cc1cccc2nnc(N3CCC(C(=O)N4CCOCC4)CC3)n12 | 1.65% |
| C=CCN1C=C(c2ccc3ccccc3n2)C(C#N)c2ccccc21 (stereo not drawn) | 15% |
| O=C(Nc1cccc(F)c1)N1CCC(N2CCN(Cc3ccc(F)cc3)C2=O)CC1 | 13% |
| O=C(Nc1cccc(Cl)c1)C1CCN(c2nccn3nc(-c4ccccc4)cc23)CC1 | 4.34% |
| O=C(CSC1=Nc2ccccc2C2=NC(Cc3ccccc3)C(=O)N12)NC1CCCCC1 (stereo not drawn) | 39% |
| O=C(c1cc(-c2ccccc2)n[nH]1)N1CCN(c2ncccn2)CC1 | -17.7% |
| Oc1c(C(Nc2ccccn2)c2ccc(OC(F)F)cc2)ccc2cccnc12 (stereo not drawn) | 97% (active) |
| COc1ccc(CNc2nccs2)cc1 | 5.7% |
| O=S(=O)(c1cccc(Cl)c1Cl)N1CCN(c2cc(N3CCCC3)ncn2)CC1 | 2.9% |
| COc1ccc2c(c1)C1=NN(C(C)=O)C(c3cccc([N+](=O)[O-])c3)C1CC2 (stereo not drawn) | 3% |
| O=C(Nc1c2c(nn1-c1ccc(Cl)cc1)CSC2)c1cccc(Br)c1 | 50% (active) |
| CCN1CCCC1CNC(=O)c1ccc(Sc2ccc(C)cc2)c(NC(C)=O)c1 (stereo not drawn) | -3% |
| COc1ccc(C(=O)Nc2cc(-c3ccccn3)no2)cc1 | -10.4% |
| CN(C)C(=O)c1cc2c(s1)CCC(C(=O)NCc1ccccc1Cl)C2 (stereo not drawn) | 3.06% |
| CC(C)(C)c1ccc(C(=O)Nc2nc3ccc(S(C)(=O)=O)cc3s2)cc1 | -2% |
| Brc1ccc(Nc2nc(-c3ccc4c(c3)OCO4)cs2)nc1 | -1.1% |
| N#CCOc1ccc2c(=O)c(-c3ccccc3)coc2c1 | -3% |
| Cc1ccc(N2C(=O)C3C4C=CC(CC4)C3C2=O)cc1Cl (stereo not drawn) | -5% |
| Cc1ccnc(NC(c2ccc(O)cc2)c2ccc3ccc(C)nc3c2O)c1 (stereo not drawn) | 98% (active) |
| c1ccc(-c2n[nH]c(C3CCCN(Cc4ccccn4)C3)n2)cc1 (stereo not drawn) | 100% (active) |
| CCOC(=O)c1ccc(Oc2coc3c4c(ccc3c2=O)OCN(C2CCS(=O)(=O)C2)C4)cc1 (stereo not drawn) | 6.6% |
| O=S(=O)(c1cc(Br)ccc1Br)N1CCOCC1 | -4% |
| CCOc1ccccc1C(=O)Nc1c2c(nn1-c1cccc(Cl)c1)CSC2 | 0% |

| SMILES | inhibition |
| --- | --- |
| Clc1ccc(C2=CC(c3ccccc3)n3ncnc3N2)cc1 (stereo not drawn) | 1% and -2.22% |
| Cc1onc(-c2ccccc2)c1C(=O)Nc1ccc(S(N)(=O)=O)cc1 | -0.8% |
| CCOc1ccc(-c2nn(C)c(C)c2Oc2ccccc2)c(O)c1 | -3.5% |
| CCN(CC)c1ccc(Nc2nc(-c3sc(C)nc3C)cs2)cc1 | 96.7% (active) |
| O=C(NC1CC2CC1N(C(=O)c1cccc(C(F)(F)F)c1)C2)c1cccs1 (stereo not drawn) | 0.72% |
| CC(=O)N1CCN(c2nc3c(s2)CC(C(=O)NCCCN2CCC(C)CC2)CC3)CC1 (stereo not drawn) | 4.75% |
| COc1ccc(OC)c(C2C3=C(CC(C)(C)CC3=O)Nc3ccccc3N2C(C)=O)c1 (stereo not drawn) | 8.9% |
| CCOc1ccc(/C=C(\C#N)c2nc3ccc(C)cc3[nH]2)cc1OC | 5.8% |
| Cc1c(C(=O)N2CCN(C)CC2)c(CC(C)C)nn1-c1ccc(Cl)c(Cl)c1 | 94.8% (active) |
| CCOc1ccc(-n2c(C)nc3cc(C(=O)NCC(OCC)OCC)ccc32)cc1 | 23% |
| Cc1cc(-c2nnc(NC(=O)C3CC(=O)N(c4ccc(C)c(C)c4)C3)o2)n(C)n1 (stereo not drawn) | 90.2% (active) |
| CC1(C)CC(=O)C2=C(C1)c1c(ccc3ncccc13)NC2c1ccc(O)cc1 (stereo not drawn) | 2% |
| CC1CN(C(=O)C2(c3ccccc3)CC2)CC1c1nc(-c2cccnc2)no1 (stereo not drawn) | 29.4% |
| Cc1ccc2c(c1)C(c1ccc(F)cc1)N(C(=O)c1ccc(C)c(C)c1)CC(=O)N2 (stereo not drawn) | 69% (active) |
| CC(CC(=O)N1CCN(c2nc3ccccc3n(C)c2=O)CC1)c1ccccc1 (stereo not drawn) | 3.2% |
| CCOc1cc(/C=C2\C(=O)NC(=O)N(c3ccc(F)cc3)C2=O)ccc1O | 5% |
| O=[N+]([O-])c1ccc(N2CCN(S(=O)(=O)c3ccc(Br)s3)CC2)cc1 | 7% |
| COc1ccc(CC(=O)Nc2ccc(S(=O)(=O)Nc3c(C)cc(C)cc3C)cc2)cc1 | 13% |
| CC(=O)c1cccc(-c2ccc(CN3C(CC(C)C)C(=O)N(Cc4cn(CC5CCCCC5)nn4)CCS3(=O)=O)cc2)c1 (stereo not drawn) | 22.9% |
| COc1ccccc1NC(=O)c1cc(S(=O)(=O)NCc2ccccc2Cl)ccc1F | -3% |
| Fc1cnc(N2CCOCC2)nc1NCc1ccccc1 | 0.7% |
